Screens (PubChem)
LmPK inhibitor: LmPK (Leishmania mexicana) enzyme inhibition | Q27686 | purified LmPK, Kinase-Glo ATP luminescence, 1 h | Potency, µM (series often up to 57.5 µM), for inactives: at the highest dose activity change, negative = inhibition, usual class: inhibitors | 290,000 tested, 0.37% active | AID 1721; note: potency is the fitted concentration of half-maximal effect; % is set by controls: 0 for no effect and ±100 for the full control effect
Target sequence (Q27686 whole entry, looked up): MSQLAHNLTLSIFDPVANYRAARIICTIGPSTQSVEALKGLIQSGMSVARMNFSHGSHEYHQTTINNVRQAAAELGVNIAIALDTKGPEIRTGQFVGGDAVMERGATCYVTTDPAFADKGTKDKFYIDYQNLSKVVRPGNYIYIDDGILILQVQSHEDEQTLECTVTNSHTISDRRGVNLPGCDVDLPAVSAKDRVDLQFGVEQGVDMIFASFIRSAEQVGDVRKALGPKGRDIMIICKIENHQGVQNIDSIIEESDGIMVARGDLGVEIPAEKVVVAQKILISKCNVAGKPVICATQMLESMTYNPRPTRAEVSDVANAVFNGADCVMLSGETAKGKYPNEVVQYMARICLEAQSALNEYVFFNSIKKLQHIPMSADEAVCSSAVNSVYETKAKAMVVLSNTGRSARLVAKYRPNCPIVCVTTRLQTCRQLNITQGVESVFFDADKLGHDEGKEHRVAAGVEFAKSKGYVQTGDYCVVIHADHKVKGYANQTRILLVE
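In 50 mM imidazole pH 7.2 with 7 mM MgCl2, LmPK (0.1 nM) turned over PEP (0.5 mM) and ADP (0.1 mM) for 1 h at room temperature. Luciferase read-out of ATP.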
Cycloheximide cs: counter-screen hit for Shiga toxin inhibitors, cycloheximide | cell reporter, cycloheximide protein synthesis inhibition counterscreen | max response, % | 300,000 tested, 12% active; in the data active = max response mostly above about 13%, no sharp cut-off; inactive = mostly below about 14%; note: read at 38.3 µM for the half of the compounds with a filed dose; 0% is about no effect
FBPA Giardia inh: Giardia lamblia aldolase inhibition. A8B2U2. purified Giardia FBPA. 290,000 tested, 0.71% active. AID 2451. Potency, µM (series often up to 59.6 µM), inactives show at the top dose activity, negative = inhibition, most hits filed as inhibitors; note: potency is the fitted concentration of half-maximal effect; % is set by controls: 0 for no effect and ±100 for the full control effect; nearly all actives have a fitted effect of over 55% in size
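40 nM FBPA preincubated 10 min at RT with compound (up to 57.5 uM final), then substrate plus GAPDH/TPI/NAD/arsenate coupling and diaphorase/resazurin added. Fluorescence read after 20 min at RT, 525/598 nm.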
RE007 growth inh: less growth of the S. pombe RE007 Vpr strain; S. pombe RE007 Vpr strain, BacTiter-Glo ATP luminescence, 24 h; Potency, µM (top dose mostly 92.2 µM), inactives show at the highest dose activity change, negative = less growth, hits mostly inhibitors; 360,000 tested, 0.21% active; AID 651644; active = well fitted falling curve with a large enough effect; inconclusive = small, poorly fitted or top-dose-only effect; inactive = no such curve, though single readings can be large or run the other way; note: potency is the fitted concentration of half-maximal effect; % is set by controls: 0 for no effect and ±100 for the full control effect; nearly all actives have a fitted effect of over 50% in size
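Fission yeast RE007 carrying one integrated HIV-1 vpr copy, seeded at OD 0.01 in PMG+AL medium with 23 nL pinned compound. Grown 24 h at 30 degrees; viability read by BacTiter-Glo luminescence after 5 min.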
Shiga inhibitor: blocks Shiga toxin action in Vero cells; AID 2315; Vero cells, Shiga toxin protein synthesis inhibition reporter; 290,000 tested, 9.2% active; inhibition, % at 38.7 µM; in the data active = inhibition mostly above about 28%, no sharp cut-off; inactive = mostly below about 43%; note: 0% is about no effect
Tb PYK inh: inhibitors of Trypanosoma brucei pyruvate kinase. 410,000 tested, 0.12% active. Q57TT1. AID 624173. TbPYK enzyme, Kinase-Glo Plus ATP luminescence, 45 min. Potency, µM (highest dose often 76.8 µM), for the others: at the top dose activity, negative = inhibition, usual class: inhibitors; note: potency is the fitted concentration of half-maximal effect; % is set by controls: 0 for no effect and ±100 for the full control effect; nearly all actives have a fitted effect of over 50% in size
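Assay buffer: 50 mM TEA pH 7.2, 100 mM KCl, 10 mM MgCl2, 0.05% BSA, 0.01% Tween-20. Pyruvate kinase from T. brucei plus substrate met compound, then ADP (130 uM final). Luminescence was read post 45 min RT.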
* marks the source's active call; other numbers are inactive results; ? = inconclusive; / = not tested or not shown; + = active, no number; [ ] = another dose, or the depositor's remark. The entries come from a sample that favours hits as a whole. Unless noted, calls come from the whole dose curve; as a rule, active = well fitted curve in the direction sought with a large enough effect; inconclusive = small, poorly fitted or top-dose-only effect, or another doubt; inactive = no such curve, though single readings can be large; an effect the other way counts as inactive or inconclusive.

SMILES	LmPK inhibitor	Cycloheximide cs	FBPA Giardia inh	RE007 growth inh	Shiga inhibitor	Tb PYK inh
CN(C)c1ccc(-c2nc3cc(N)ccc3o2)cc1	-24%	14*	-9%	?	38	-1%
COC(=O)c1ccc(NC(=O)CC2C(=O)N(c3ccc(Cl)cc3)C(=O)N2Cc2ccco2)cc1 (configuration not stated)	/	/	/	/	/	1%
Cc1cc2ccccc2c(=O)n1CC(=O)Nc1ccc2c(c1)OCCO2	1%	-2	-6%	/	-9	-1%
Cc1cccc(-c2nc(C#N)c(NC3CCCCC3)o2)c1	-2%	50*	-3%	-14%	168*	-11%
CO/C=C\C=C/c1nnn(-c2ccc(Cl)cc2)n1	1%	41*	-6%	?	70*	-7%
CCCN1CCC(=O)N(CCOc2ccccc2)CC1	-6%	3	13%	1%	4	-1%
O=Nc1ccc(NOC(=O)c2ccccc2)cc1	13µM*	44*	-12%	10µM*	47*	?
c1ccc(-c2cn3nc(-c4ccccc4)cnc3n2)cc1	-15%	49*	0%	-6%	+	-11%
CC(=O)Nc1cccc(NC(=O)c2ccc(C)c([N+](=O)[O-])c2)c1	-9%	26*	-4%	9%	41	-5%
Cc1cc[n+](-c2ccccc2)c2ccccc12	-11%	3	-5%	-8%	-10	-2%
Cc1ccn2c(NC(=O)c3ccccc3)c(-c3ccccc3)nc2c1	3%	1	6%	8%	18	4%
COc1ccc(C(=O)NC(=O)NC2(C(Cl)(Cl)Cl)OCCO2)cc1	3%	51*	0%	-6%	76*	-3%
O=C(N/N=C1\CCc2ccccc21)c1ccc(O)cc1	?	43*	-15%	-2%	57*	-17%
CCC1CCCCN1C(=O)CCCc1ccccc1 (configuration not stated)	-1%	35*	11%	8%	70*	-3%
COC1CCC(C(=O)c2ccc3nc4c(cc3c2)CCCO4)CC1 (configuration not stated)	/	/	5%	/	/	/
C[C@@H](O)CNC(C)(C)CC(=O)N[C@@H]1CCc2ccccc2N(Cc2ccc(-c3ccccc3-c3nn[nH]n3)cc2)C1=O	/	4	-5%	/	12	/
Cc1ccccc1-c1cc2nc(C)c(C)c(=O)n2[nH]1	0%	23*	?	1%	36*	-6%
CC1(OC(=O)c2ccco2)C(=O)C2=COC(C3CC3)=CC2=C(Br)C1=O (configuration not stated)	/	/	-12%	/	/	/
Fc1ccc(-c2cc(-c3ccccc3)c3c(n2)-c2cc(F)ccc2OC3)cc1	/	/	/	/	/	-11%
CCc1ccc(C(=O)NNc2ccc(C)c(Cl)c2)cc1	-2%	9.9*	-3%	29%	10	-6%
O=C(Cn1c(=O)n(Cc2ccco2)c(=O)c2c3c(sc21)CCCCC3)c1ccccc1	0%	12	-1%	-16%	57*	-2%
CCC/C=C(\CCC)C(NS(=O)(=O)CC12CCC(CC1=O)C2(C)C)c1ccc(C(=O)OC)cc1 (configuration not stated)	/	/	-6%	/	/	/
CC1CCCCN1C(=O)c1cc2c(=O)n3ccccc3nc2s1 (configuration not stated)	2%	10	-9%	3%	52*	6%
CN(C)S(=O)(=O)c1ccc(C(=O)Nc2ccc(F)cc2F)cc1	0%	8	1%	-2%	15	-2%
O=C(NCc1ccccc1CN1CCCC1)c1ccc(S(=O)(=O)Nc2ccccc2)cc1	/	/	/	-9%	/	-5%
Oc1c(CN2CCN(c3ccccn3)CC2)cc(Cl)c2cccnc12	1%	14*	?	?	7	4%
COC(=O)N/N=C\c1c(C)nn(-c2ccccc2)c1Cl	-8%	23*	1%	18%	58*	-1%
Cc1ccc(S(=O)(=O)c2nnn3c2nc(N2CCN(c4ccccc4F)CC2)c2ccccc23)cc1C	/	/	/	/	/	5%[15.4 µM]
COc1ccc(C)cc1NC(=O)N1CCCc2ccccc21	9%	23*	-5%	-23%	75*	2%
CCOC(=O)C1CCN(C(=O)c2cc3c(=O)n4cccc(C)c4nc3s2)CC1	1%	-1	-1%	-7%	-6	4%
